Screening data deposited in PubChem by The Scripps Research Institute Molecular Screening Center.
FBW7 activator = human FBW7 E3 ligase activation, primary screen; Q969H0; AlphaScreen FBW7–phospho-cyclin E peptide binding, activator screen; normalized activity (activation), % at 26.1 µM; 650,000 compounds, 0.13% hits; in the data active = normalized activity above about 1.9%;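 also: purified mutant Fbw7 with reduced substrate affinity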
Target sequence (Q969H0 whole entry, looked up): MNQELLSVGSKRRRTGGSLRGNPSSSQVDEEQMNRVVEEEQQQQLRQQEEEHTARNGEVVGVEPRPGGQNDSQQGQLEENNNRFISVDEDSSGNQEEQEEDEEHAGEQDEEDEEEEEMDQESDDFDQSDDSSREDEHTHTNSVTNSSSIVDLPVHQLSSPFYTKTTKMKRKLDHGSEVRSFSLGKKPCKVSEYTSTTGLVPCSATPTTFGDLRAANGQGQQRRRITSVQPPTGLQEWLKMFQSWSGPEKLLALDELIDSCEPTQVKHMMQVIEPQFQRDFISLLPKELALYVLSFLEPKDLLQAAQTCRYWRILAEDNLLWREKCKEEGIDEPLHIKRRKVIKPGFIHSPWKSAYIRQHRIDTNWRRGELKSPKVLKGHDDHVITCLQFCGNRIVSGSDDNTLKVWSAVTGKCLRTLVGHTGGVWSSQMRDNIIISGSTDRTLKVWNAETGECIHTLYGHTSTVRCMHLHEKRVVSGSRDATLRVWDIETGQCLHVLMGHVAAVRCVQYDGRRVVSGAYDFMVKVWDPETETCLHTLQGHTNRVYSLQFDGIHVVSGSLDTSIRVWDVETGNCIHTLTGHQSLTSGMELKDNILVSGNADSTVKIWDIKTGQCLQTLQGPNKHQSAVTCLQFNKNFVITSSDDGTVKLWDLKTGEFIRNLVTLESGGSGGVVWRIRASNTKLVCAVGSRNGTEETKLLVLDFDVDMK
GPR151 ag = activates the human receptor GPR151; PathHunter beta-arrestin GPR151 cells, luminescence; activation, % at 11.2 µM; Q8TDV0; 650,000 compounds, 1% hits; in the data active = activation above about 4.9%;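 also: 0% = median of compound wells and 100% = cells with positive control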
MITF primary = human MITF inhibition, primary screen | AID 1259374 | O75030 | inhibition, % at 2.6 µM | 650,000 compounds, 0.91% hits | AlphaScreen MITF homodimerization, bead proximity signal; in the data active = inhibition above about 50%;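 also: 0% = vehicle wells with protein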
TEAD-YAP inh = TEAD-YAP interaction inhibition; AID 1259422; 640,000 compounds, 1.4% hits; HEK-TIYL cells, TEAD-Gal4/YAP UAS-luciferase luminescence; inhibition, % at 9.12 µM; in the data active = inhibition above about 32%;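 also: 0% = median of test compound wells and 100% = reference inhibitor wells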
MITF confirm = human MITF inhibition, confirmation; AID 1259372; AlphaScreen MITF homodimerization, biotin/His-MITF beads; 4,700 compounds, 16% hits; shares compounds with MITF primary; inhibition, % at 2.6 µM;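 active = inhibition above a cutoff derived from the DMSO control wells, cut at about 28% in these data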;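 also: 0% = MITF dimer wells with DMSO only; inhibitors lower the bead chemiluminescence by keeping MITF from dimerizing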
AS interf DR = counter-screen: compounds optically interfering with AlphaScreen. AlphaScreen optical interference counterscreen, cell-free. shares compounds with MITF primary. IC50, µM. 480 compounds, 6% hits. AID 1259373; call rule not given here
AS interf ctr = optically interferes with AlphaScreen signal | shares compounds with MITF primary | LysRS AlphaScreen counterscreen, signal interference, triplicate | inhibition, % at 2.6 µM | 4,700 compounds, 7.6% hits;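 active = inhibition above a cutoff derived from the DMSO control wells, cut at about 30% in these data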
* marks the source's active call; other numbers are inactive results; x = no result given. Most compounds without a hit are left out; they make up all but 3.4% or so of the library.

SMILES | FBW7 activator | GPR151 ag | MITF primary | TEAD-YAP inh | MITF confirm | AS interf ctr | others
C[C@@H](O)[C@@H]1NC(=O)[C@H]2CN(C(=O)NCc3ccccc3)CCN2C1=O | 0 | -1 | 75* | -3 | 72* | -15 | AS interf DR=>6.5
O=C(CCc1nnc(-c2ccccc2)o1)NCc1nc2ccccc2s1 | 0 | -1 | -1 | -4 | x | x
COc1cccc(CNC(=O)Nc2ccc(-c3cn[nH]c3C)cc2)c1 | 0 | 1 | 14 | 2 | x | x
CC(C)c1cccc(OCCCN2CCOCC2)c1 | 0 | 3 | 56* | -1 | 14 | 15
CN1CCN(C2=CC(=[N+]3CCCC3)CC(C)(C)C2)CC1 | 0 | 1 | 10 | -5 | x | x
O=C(O)CCCN(Cc1ccc(Cl)cc1)S(=O)(=O)c1ccc(Br)cc1 | 0 | -1 | 8 | -3 | x | x
COc1ccc(OC)c(Cc2nnc(CCC(=O)NCCc3nc(C)c(C)s3)o2)c1 | 0 | -1 | 11 | -9 | x | x
Cc1ccc(-c2csc(NC(=O)c3cc(Cl)cc(Cl)c3)n2)c(C)c1 | 0 | -2 | 75* | 8 | 2 | 10
Cc1ccc(-c2nnc(Nc3ccc(Cl)c(Cl)c3)c3ccccc23)cc1S(=O)(=O)NCCO | 0 | -1 | 89* | -10 | 3 | 8
CCOC(=O)CCNC(C)C1COc2ccccc2O1 (configuration not stated) | 0 | 1 | 51* | 4 | 11 | 13
Cc1ccc(C(=O)N/C(=C\c2ccco2)C(=O)NCCN2CCCCC2)cc1C | 1 | -1 | 58* | -5 | 0 | -8
Cc1cccc(C)c1NC(=O)C(NC(=O)C(C)O)c1cccc([N+](=O)[O-])c1 (configuration not stated) | 0 | 0 | -7 | 0 | x | x
COc1cccc(CN2CCN(C3CCCCC3OC)CC2)c1OC (configuration not stated) | 0 | 0 | 74* | 4 | 7 | 11
CCOC(=O)c1ccc(S(=O)(=O)NCCN2CCOCC2)cc1 | 0 | 0 | 54* | 4 | -5 | -6
CC(Oc1ccc(O)cc1)(P(=O)(O)O)P(=O)(O)O | 1 | 2 | 97* | x | 96* | 16 | AS interf DR=>6.5
COc1ccc([N+](=O)[O-])cc1Nc1cnn(C23CC4CC(CC(C4)C2)C3)c(=O)c1Cl | 1 | -1 | 51* | -6 | 5 | 13
O=C(N/N=C/c1ccc(C(F)(F)F)cc1)c1ccc(O)cc1O | 0 | -2 | 69* | -14 | 7 | 25
O=C(N/N=C/c1cccnc1)c1ccc(Br)o1 | 0 | -1 | 3 | -50 | x | x
CN(C)CCNC(=S)Nc1ccc(F)cc1 | 0 | 0 | -24 | 5 | x | x
O=C(c1ccccc1)N1CCN(CCCc2ccccc2)CC1 | 0 | 2 | 31 | -18 | x | x
O=C(Nc1ccccn1)c1cc(-c2cccnc2)nc2ccc(Cl)cc12 | 1 | 4 | 2 | 0 | x | x
Cc1nc2cc(C(=O)NC3CCCCC3C)ccc2n1-c1cccc(F)c1 (configuration not stated) | 0 | -1 | 13 | -10 | x | x
COC(=O)C(C)Oc1ccc2c(C)c(C)c(=O)oc2c1C (configuration not stated) | 0 | -1 | 2 | 4 | x | x
CN(C)N1C(N)=C(C#N)C(c2cccc(Cl)c2)C2=C1CC(C)(C)CC2=O (configuration not stated) | 0 | -1 | -6 | -19 | x | x
O=C(Nc1cc([N+](=O)[O-])ccc1C(=O)NCCc1ccccc1)c1ccccc1 | 0 | 0 | 67* | -23 | 7 | 13
SMILES | FBW7 activator | GPR151 ag | MITF primary | TEAD-YAP inh | MITF confirm | AS interf ctr | others
CCCCN(Cc1ccccc1)S(=O)(=O)c1ccc2c(c1)oc(=O)n2C | 0 | 0 | 0 | -11 | x | x
CCC(=O)Nc1sc2c(c1C(N)=O)CCC2 | 0 | -1 | -9 | 7 | x | x
CC(C)NCC(O)COc1ccc2c(c1)CCC2 (configuration not stated) | 0 | -2 | -8 | 23 | x | x
C=CCc1cc(OC)ccc1OCCCCN1CCN(C)CC1 | 0 | -1 | 76* | -3 | -13 | 0
O=C(CN1CCN(c2ccccn2)CC1)N(Cc1ccccc1)Cc1ccccc1 | 0 | 1 | 91* | -1 | 10 | 13
COc1ccc(C(=O)N(Cc2ccccc2)c2ccccn2)cc1[N+](=O)[O-] | 0 | 0 | 2 | -2 | x | x
CCOC(=O)N1CCC(N2CCCC(N3CCN(c4ccccc4)CC3)C2)CC1 (configuration not stated) | 0 | 0 | -4 | -4 | x | x
CC(C)N(Cc1nccn1C)c1nc2nonc2nc1NCc1ccccc1 | 0 | 2 | 11 | -6 | x | x
COc1ccc(Br)cc1CN1CCN(Cc2cccnc2)CC1 | 0 | 1 | 59* | -3 | 16 | 16
COc1ccccc1CN1CCN(Cc2cccnc2)CC1 | 0 | 1 | 84* | -3 | 10 | 18
Fc1ccc(CN2CCN(C3CC4CCC3C4)CC2)cc1 (configuration not stated) | 0 | 0 | 79* | -10 | 2 | 0
O=[N+]([O-])c1c(NCc2ccccc2)cc(Cl)c2nonc12 | 0 | -3 | 10 | 4 | x | x
CN(C)c1ccc(/C=C/c2cc(C(C)(C)C)nc(C(C)(C)C)c2)cc1 | 0 | 0 | -11 | 3 | x | x
CCN(CC)C(=O)C1CCCN(Cc2ccc(C(F)(F)F)cc2)C1 (configuration not stated) | 0 | 0 | 53* | 14 | -2 | -2
COC(=O)c1cc(COC(=O)c2cccc(S(=O)(=O)NCc3ccccc3)c2)oc1C | 0 | 0 | 11 | -5 | x | x
O=C(CSc1ccc(-c2ccccn2)nn1)Nc1ccccc1F | 0 | -5 | 52* | 0 | 56* | 88*
CC(C)[C@H]1NC(=O)[C@H]2CN(C(=O)OCc3ccccc3)CCN2C1=O | 0 | -2 | -3 | -10 | x | x
CC(=O)N1C(=O)/C(=C2\SC(=S)N(c3ccccc3F)C2=O)c2ccccc21 | 0 | 0 | -3 | 0 | x | x
CN(CCC#N)C(=O)COC(=O)c1c2c(nc3ccccc13)/C(=C/c1ccco1)CC2 | 0 | 1 | 73* | -25 | 80* | -4 | AS interf DR=>6.9
CN(C)CCCN(CCCN(C)C)CC(c1ccccc1)c1ccccc1 | 1 | 0 | 55* | 9 | -4 | 0
COc1cc(N2CCN(C(=O)c3ccc(OC)c(OC)c3)CC2)nc(C)n1 | 0 | 0 | 107* | 8 | -4 | -8
Cc1ccc(-c2ccc(=O)n(CCC(=O)NC3CCCC3)n2)cc1 | 0 | 2 | 5 | -1 | x | x
Cc1ccc2nsnc2c1NC(=O)c1ncn[nH]1 | 0 | 1 | 53* | 5 | 11 | 4
CCOC(=O)CSC1=C(C#N)C(c2ccc(Cl)cc2)CC(=O)N1 (configuration not stated) | 0 | -1 | -1 | -13 | x | x
O=C1CC(=O)N(Cc2ccco2)C(=S)N1 | -1 | 0 | 70* | -5 | -11 | 62*
COc1ccc(Br)cc1CN1CCCC(C(=O)N2CCCC2)C1 (configuration not stated) | 0 | 1 | 79* | 0 | -3 | 15
